Assay outcomes (PubChem)
Shown are actives, neighbours in structure and some others; about 10% of the full set was active somewhere.
BAZ2B block – qHTS Assay for Inhibitors of BAZ2B; Bromodomain adjacent to zinc finger domain protein 2B (Homo sapiens), Q9UIF8; AlphaScreen BAZ2B-H3K14Ac peptide displacement; Potency, µM (doses to about 114 µM), most hits filed as inhibitors; 4.4% of 360,000 active; AID 504333, 2011; note: nearly all actives have a fitted effect of over 60% in size
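BAZ2B (50 nM) with biotin-H3(5-23)K14Ac peptide (50 nM) in PBS pH 7.4, 0.01% Tween-20, preformed 30 min, then compound 30 min at room temperature; top concentration 110uM. AlphaScreen streptavidin donor/nickel chelate acceptor beads (10 ug/mL final), 20 min dark, signal read.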
G9a block – qHTS Assay for Inhibitors of Histone Lysine Methyltransferase G9a | Potency, µM (titrated, usually from 102 µM), actives largely listed as inhibitors | G9a H3K9 monomethylation, AlphaScreen, 2 h | 8.8% of 350,000 active | Histone-lysine N-methyltransferase EHMT2 (Homo sapiens), Q96KQ7; note: nearly all actives have a fitted effect of over 75% in size
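Chemiluminescent proximity detection of H3K9 monomethylation, read after 10 min bead incubation in the dark. Reaction: 20 nM G9a, 500 nM biotin-H3K9 peptide, 20 uM SAM cofactor, 2 h, room temperature, following 15 min enzyme-compound preincubation.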
CtBP-E1A inh – qHTS Assay for Inhibitors of the CtBP/E1A Interaction. activity change, % (no concentration beside the values). 0.49% of 340,000 active. CtBP / adenovirus E1A interaction (AlphaScreen). AID 651724, 2012. AlphaScreen GST-E1A/His-CtBP binding, 1536-well; active compounds read low; in the data active = activity change below about -65%; inconclusive = mostly about -30% to -63%
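Protein mix (5X: 125 nM each GST-E1A, His-CtBP) was incubated with pinned compound 2 h at 37 deg C in dark, in 50 mM Tris pH 8.0 buffer with 300 mM NaCl. Glutathione donor and nickel acceptor beads followed; AlphaScreen signal read after 1 h.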
Six1-Eya2 inh – qHTS Assay for Inhibitors of the Six1/Eya2 Interaction | activity change, % (concentration not given with the values) | AlphaScreen GST-Six1/His-Eya2 binding, biochemical; active compounds read low | Homeobox protein SIX1 (Homo sapiens) + Protein phosphatase EYA2 (Homo sapiens), … | 0.56% of 360,000 active; in the data active = activity change below about -65%; inconclusive = mostly about -30% to -63%
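Compounds are tested against tagged Six1 and Eya2 proteins bridged by glutathione donor and nickel acceptor beads; after a one-hour incubation at 37 °C without light, AlphaScreen emission is recorded.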
HP1b binding inh – HTS for Inhibitors of HP1-beta Chromodomain Interactions with Methylated Histone Tails. AlphaScreen HP1-beta / biotin-H3K9me3 peptide binding. 0.56% of 390,000 active. Potency, µM (titrated, usually from 114 µM), usual class: inhibitors; note: nearly all actives have a fitted effect of over 70% in size
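AlphaScreen: HP1-beta (50 nM) preformed 30 min with biotin-H3(1-18)K9me3 peptide (50 nM) in PBS pH 7.4, 0.01% Tween-20. Compound added for 30 min at RT, then streptavidin donor/nickel chelate acceptor beads (10 ug/mL) for 30 min.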
JMJD2A Tudor inh – qHTS Assay for Inhibitors of JMJD2A-Tudor Domain | AlphaScreen JMJD2A-Tudor / H3K4me3 peptide binding | 4.4% of 390,000 active | Lysine-specific demethylase 4A (Homo sapiens), O75164 | Potency, µM (top dose mostly 114 µM), hits mostly inhibitors; note: nearly all actives have a fitted effect of over 50% in size
Of the large screens only hits and unclear results are named; the others gave an inactive call. Unless noted, calls come from the whole dose curve; as a rule, active = well fitted inhibition curve with a large enough effect; inconclusive = small, poorly fitted or top-dose-only effect; inactive = no such curve, though single readings can be large or run the other way.

CCc1ccccc1NC(=O)C1CCN(C2=NS(=O)(=O)C(c3ccc(C)c(C)c3)=C2C)CC1	BAZ2B block inconclusive (no result: CtBP-E1A inh, Six1-Eya2 inh)
CC(=O)NCCCC(=O)NNC1CC(=O)N(c2cccc(Cl)c2)C1=O (configuration not stated)	G9a block 5.6µM
CCc1ccc2nc(NC(=O)C3CSC4(C)CCC(=O)N34)sc2c1 (configuration not stated)	G9a block 28µM
CCOC(=O)c1c(=O)n(O)c2ccc(C)cc2[n+]1[O-]	BAZ2B block inconclusive, G9a block 50µM, JMJD2A Tudor inh 89µM
COc1ccc(NC(=S)N=Nc2c(O)[nH]c3ccccc23)cc1	Six1-Eya2 inh inconclusive (no result: CtBP-E1A inh)
O=[N+]([O-])c1ccc(Cl)cc1N1CCOCC1	none
Cc1cccc(N2CCN(S(=O)(=O)c3ccc4c(c3)CCN4C(=O)CCC(=O)O)CC2C)c1 (configuration not stated)	BAZ2B block inconclusive, G9a block inconclusive, HP1b binding inh inconclusive, JMJD2A Tudor inh 56µM
COc1ccc(OC)c(/C=N/n2c(COc3ccccc3)n[nH]c2=S)c1	G9a block inconclusive
CN(C)CCNC(=O)NC1CCCCC1	none
Cc1ccc(-n2c(-c3cnccn3)n[nH]c2=S)c(Br)c1	G9a block 18µM, JMJD2A Tudor inh 16µM
NC(=O)c1ccccc1NC(=S)NC(=O)CCc1ccccc1	G9a block 4.47µM, HP1b binding inh inconclusive, JMJD2A Tudor inh 79.4µM
Oc1ccc(CN2CCN(Cc3ccccc3)CC2)c2cccnc12	CtBP-E1A inh -98, Six1-Eya2 inh -93, HP1b binding inh inconclusive, JMJD2A Tudor inh 40µM
O=C(Nc1cccc(C(F)(F)F)c1)c1ccc2nc(-c3ccco3)c(-c3ccco3)nc2c1	BAZ2B block 50µM, G9a block inconclusive, CtBP-E1A inh inconclusive, Six1-Eya2 inh -77, JMJD2A Tudor inh 20µM
O/N=C1/CCCCC1c1ccccn1 (configuration not stated)	BAZ2B block 50µM, G9a block inconclusive, JMJD2A Tudor inh 32µM
CC(=O)NC(c1ccc(Cl)cc1)c1ccc2cccnc2c1O (configuration not stated)	Six1-Eya2 inh inconclusive, JMJD2A Tudor inh inconclusive (no result: BAZ2B block, G9a block, CtBP-E1A inh)
COc1ccc(CCNc2ncnc3onc(C)c23)c(OC)c1	none (no result: CtBP-E1A inh, Six1-Eya2 inh)
COc1ccc(-n2c(-c3ccco3)n[nH]c2=S)cc1	G9a block 4µM, HP1b binding inh inconclusive, JMJD2A Tudor inh 4.5µM
COc1cccc2nc(-c3cccs3)nc(NN3C(=O)C=C(C)C3=O)c12	none (no result: BAZ2B block, G9a block, CtBP-E1A inh, Six1-Eya2 inh, HP1b binding inh)
C=CCn1c(SCc2nc(N)nc(N(C)C)n2)nnc1-c1cccnc1	BAZ2B block inconclusive, G9a block 50µM
CCCN(C(=O)c1cc2c(s1)-c1c(C)cccc1OC2)c1ccc(OCC)cc1	none (no result: CtBP-E1A inh, Six1-Eya2 inh)
CCOc1ccc(-c2csc(/C(C#N)=C\c3ccc(O)c([N+](=O)[O-])c3)n2)cc1	BAZ2B block 7.08µM, G9a block inconclusive, Six1-Eya2 inh inconclusive, HP1b binding inh 35.5µM, JMJD2A Tudor inh 22.4µM
CC1CCc2nn(CC(=O)Nc3cccc(C(F)(F)F)c3)c(=O)cc2C1 (configuration not stated)	none (no result: CtBP-E1A inh, Six1-Eya2 inh)
O=C(NCC(c1ccco1)N1CCCC1)c1ccccc1Sc1ccc(C(F)(F)F)cc1[N+](=O)[O-] (configuration not stated)	BAZ2B block inconclusive, G9a block 10µM, JMJD2A Tudor inh inconclusive
CCN(CC)S(=O)(=O)c1ccc2c(c1)c(=O)c(C(=O)N(C)Cc1ccccc1)cn2C	none (no result: BAZ2B block, CtBP-E1A inh, Six1-Eya2 inh)
Cc1coc2c1c(C)cc1oc(=O)cc(C)c12	none (no result: CtBP-E1A inh, Six1-Eya2 inh)
COc1ccccc1CNC(=O)CSC(=S)N1CCCC1	G9a block 11µM
